Source: ChEMBL document CHEMBL3988442, “University of Dundee, Small-Polar-MMV Screening Library” (2021)
For some of these results: Results with a measured potency or affinity are listed apart.

Assays:
[1] = target: T1, Methionyl-tRNA synthetase, putative (Leishmania donovani (strain BPK282A1)) (UniProt E9BF75); assay: Leishmania donovani Methionine tRNA synthetase (LdMetRS):v7. Dose response assay; format: functional; design: conc 80 nM, time 150 minutes
T1 sequence (whole entry): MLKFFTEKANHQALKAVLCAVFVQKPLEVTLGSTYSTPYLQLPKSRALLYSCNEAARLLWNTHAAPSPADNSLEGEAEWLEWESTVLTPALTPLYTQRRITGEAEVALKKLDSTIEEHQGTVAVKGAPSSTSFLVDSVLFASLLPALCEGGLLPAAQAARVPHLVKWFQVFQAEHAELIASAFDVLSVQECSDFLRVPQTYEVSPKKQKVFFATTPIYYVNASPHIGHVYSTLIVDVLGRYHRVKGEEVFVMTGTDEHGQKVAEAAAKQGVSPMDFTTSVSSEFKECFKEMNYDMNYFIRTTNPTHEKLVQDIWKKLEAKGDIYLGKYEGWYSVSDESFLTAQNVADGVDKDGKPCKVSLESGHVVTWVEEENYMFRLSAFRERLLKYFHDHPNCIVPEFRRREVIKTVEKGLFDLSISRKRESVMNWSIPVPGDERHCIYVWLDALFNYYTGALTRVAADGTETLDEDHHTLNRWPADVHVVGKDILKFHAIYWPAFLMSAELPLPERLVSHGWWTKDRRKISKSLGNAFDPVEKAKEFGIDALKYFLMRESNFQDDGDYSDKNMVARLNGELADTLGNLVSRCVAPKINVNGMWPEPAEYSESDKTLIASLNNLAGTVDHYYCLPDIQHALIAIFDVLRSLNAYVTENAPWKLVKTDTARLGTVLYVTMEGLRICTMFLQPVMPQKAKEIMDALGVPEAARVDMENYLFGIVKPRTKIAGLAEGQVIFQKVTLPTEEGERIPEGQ

[2] = target: Protein translocase subunit SecA (Escherichia coli (strain K12)) (UniProt P10408); assay: Assay to Identify E. coli SecA ATPase Inhibitors; format: functional; design: scale not given: direction of the effect not stated beside the values; conditions: 30 µM
[3] = target: T2, Ubiquitin-activating enzyme e1, putative (Leishmania donovani (strain BPK282A1)) (UniProt E9BSI1); assay: Leishmania donovani Ubiquitin Activating Enzyme (LdE1); format: functional; design: scale not given: direction of the effect not stated beside the values; conditions: 30 µM
T2 sequence (whole entry): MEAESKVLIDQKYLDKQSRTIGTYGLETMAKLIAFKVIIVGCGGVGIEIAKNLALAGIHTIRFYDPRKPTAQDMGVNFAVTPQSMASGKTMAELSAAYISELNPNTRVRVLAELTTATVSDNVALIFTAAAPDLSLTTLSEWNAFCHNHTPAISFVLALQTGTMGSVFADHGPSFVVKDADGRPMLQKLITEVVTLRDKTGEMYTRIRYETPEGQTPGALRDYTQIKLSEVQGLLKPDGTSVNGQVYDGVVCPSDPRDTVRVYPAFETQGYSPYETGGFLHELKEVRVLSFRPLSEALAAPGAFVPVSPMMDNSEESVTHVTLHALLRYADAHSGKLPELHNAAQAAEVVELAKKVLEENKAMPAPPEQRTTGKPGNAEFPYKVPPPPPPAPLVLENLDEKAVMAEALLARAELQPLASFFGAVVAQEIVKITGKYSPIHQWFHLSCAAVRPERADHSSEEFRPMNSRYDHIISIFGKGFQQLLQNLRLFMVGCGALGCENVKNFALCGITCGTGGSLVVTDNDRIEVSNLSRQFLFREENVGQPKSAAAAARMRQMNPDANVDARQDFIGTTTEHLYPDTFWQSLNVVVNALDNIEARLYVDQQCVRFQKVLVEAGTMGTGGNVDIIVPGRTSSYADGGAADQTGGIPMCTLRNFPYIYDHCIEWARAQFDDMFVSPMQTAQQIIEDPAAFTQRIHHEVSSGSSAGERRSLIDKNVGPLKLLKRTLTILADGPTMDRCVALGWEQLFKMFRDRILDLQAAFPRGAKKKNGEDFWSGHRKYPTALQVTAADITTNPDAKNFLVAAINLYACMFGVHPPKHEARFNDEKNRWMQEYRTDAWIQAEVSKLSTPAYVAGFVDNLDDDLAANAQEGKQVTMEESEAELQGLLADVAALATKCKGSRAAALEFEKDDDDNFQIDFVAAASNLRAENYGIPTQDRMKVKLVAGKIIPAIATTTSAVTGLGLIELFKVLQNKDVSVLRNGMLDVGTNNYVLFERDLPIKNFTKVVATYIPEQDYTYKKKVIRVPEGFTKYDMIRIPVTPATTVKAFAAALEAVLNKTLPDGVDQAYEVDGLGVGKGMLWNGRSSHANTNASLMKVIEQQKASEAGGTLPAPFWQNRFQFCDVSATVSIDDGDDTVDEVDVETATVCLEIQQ

[4] = target: AMP-activated protein kinase, AMPK (Homo sapiens) (UniProt P54646+O43741+P54619+Q9UGJ0+Q9Y478+Q13131+Q9UGI9); assay: AMP-dependent Kinase enzyme assay. An in vitro enzyme assay that detects ADP turnover that is directly proportional to AMPK activity. This uses naive AMPK that is activated during the assay with MK-8722; format: functional; design: scale not given: direction of the effect not stated beside the values; conditions: 30 µM
[5] = target: Sialic acid-binding Ig-like lectin 9 (Homo sapiens) (UniProt Q9Y336); assay: Hs-Siglec9 ALPHAscreen SOP 20170721; design: scale not given: direction of the effect not stated beside the values; conditions: 10 µM
Trypanosoma cruzi = assay: Trypanosoma cruzi phosphomannomutase and mannose-1-phosphate guanylyltransferase assay; format: functional; design: scale not given: direction of the effect not stated beside the values; conditions: 10 µM
[6] = target: T3, Arginase-2, mitochondrial (Homo sapiens) (UniProt P78540); assay: in vitro enzyme assay to detect the production of urea directly proportional to the activity of Arginase II; format: functional; design: scale not given: in the data most compounds retested in dose-response had high values
T3 sequence (whole entry): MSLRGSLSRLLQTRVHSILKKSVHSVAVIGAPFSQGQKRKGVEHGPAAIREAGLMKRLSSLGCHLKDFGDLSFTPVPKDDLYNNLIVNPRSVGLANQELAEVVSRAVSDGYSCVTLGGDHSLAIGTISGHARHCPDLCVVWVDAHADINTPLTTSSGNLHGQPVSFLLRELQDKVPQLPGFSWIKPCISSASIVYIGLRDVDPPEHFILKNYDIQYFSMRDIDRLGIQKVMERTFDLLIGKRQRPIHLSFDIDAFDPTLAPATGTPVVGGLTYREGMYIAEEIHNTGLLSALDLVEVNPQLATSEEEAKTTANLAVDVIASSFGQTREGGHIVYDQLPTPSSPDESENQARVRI

[7] = target: T4, Proteasome subunit beta (Trypanosoma cruzi) (UniProt O96673); assay: Trypanosoma cruzi proteasome chymotrypsin-like activity (TcProtChymo) assay.; format: functional; design: scale not given: in the data most compounds retested in dose-response had high values; conditions: 9.37 µM
T4 sequence (whole entry): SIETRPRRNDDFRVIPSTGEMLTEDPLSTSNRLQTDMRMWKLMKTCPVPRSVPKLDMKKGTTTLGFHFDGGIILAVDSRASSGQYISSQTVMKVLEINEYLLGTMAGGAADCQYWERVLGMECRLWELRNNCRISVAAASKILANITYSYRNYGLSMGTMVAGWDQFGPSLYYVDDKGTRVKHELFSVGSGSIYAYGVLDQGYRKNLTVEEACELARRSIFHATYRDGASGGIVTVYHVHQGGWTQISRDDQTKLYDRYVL

Homo sapiens = species on record: Homo sapiens; assay: To identify inhibition of the IFN signalling (Jak-Stat) pathway via expression of an eGFP reporter gene under the control of an IFN-stimulated response element (ISRE) containing MxA promoter.; format: functional; design: scale not given: direction of the effect not stated beside the values; conditions: 30 µM
[8] = target: T5, Tyrosyl-tRNA synthetase, putative (Trypanosoma cruzi (strain CL Brener)) (UniProt Q4DSP6); assay: Trypanosoma cruzi tyrosyl tRNA synthetase (TcYRS) _High Tyrosine SOP; format: functional; design: scale not given: in the data most compounds retested in dose-response had high values; conditions: 30 µM
T5 sequence (whole entry): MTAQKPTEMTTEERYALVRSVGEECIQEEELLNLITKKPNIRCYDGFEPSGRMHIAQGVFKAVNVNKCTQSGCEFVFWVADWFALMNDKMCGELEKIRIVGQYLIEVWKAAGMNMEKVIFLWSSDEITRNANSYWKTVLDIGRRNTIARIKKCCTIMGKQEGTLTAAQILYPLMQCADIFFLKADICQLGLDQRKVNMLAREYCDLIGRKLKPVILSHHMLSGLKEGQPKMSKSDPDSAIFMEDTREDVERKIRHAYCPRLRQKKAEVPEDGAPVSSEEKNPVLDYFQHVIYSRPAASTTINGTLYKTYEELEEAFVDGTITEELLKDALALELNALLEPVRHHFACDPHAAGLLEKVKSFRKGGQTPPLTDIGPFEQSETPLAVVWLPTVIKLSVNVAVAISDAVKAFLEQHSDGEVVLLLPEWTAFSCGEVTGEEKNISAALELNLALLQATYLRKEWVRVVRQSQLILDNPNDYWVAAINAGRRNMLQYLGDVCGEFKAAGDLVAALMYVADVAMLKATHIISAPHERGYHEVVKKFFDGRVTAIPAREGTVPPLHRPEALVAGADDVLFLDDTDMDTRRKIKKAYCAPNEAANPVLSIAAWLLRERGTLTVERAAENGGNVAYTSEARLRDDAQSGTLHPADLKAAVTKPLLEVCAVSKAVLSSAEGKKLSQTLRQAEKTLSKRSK

[9] = target: T5, Tyrosyl-tRNA synthetase, putative (Trypanosoma cruzi (strain CL Brener)); assay: Trypanosoma cruzi tyrosyl tRNA synthetase (TcYRS) SOP; format: functional; design: scale not given: direction of the effect not stated beside the values; conditions: 30 µM
[10] = target: Chromo domain-containing protein 1 (Saccharomyces cerevisiae (strain ATCC 204508 / S288c) (Baker's yeast)) (UniProt P32657); assay: ScCHD-1 Enzyme Inhibition Assay; format: functional; design: scale not given: in the data most compounds retested in dose-response had high values; conditions: 30 µM
Chromo domain-containing protein 1 (Saccharomyces cerevisiae (strain ATCC 204508 / S288c) (Baker's yeast)), sequence (P32657 whole entry, the tested form may be a part): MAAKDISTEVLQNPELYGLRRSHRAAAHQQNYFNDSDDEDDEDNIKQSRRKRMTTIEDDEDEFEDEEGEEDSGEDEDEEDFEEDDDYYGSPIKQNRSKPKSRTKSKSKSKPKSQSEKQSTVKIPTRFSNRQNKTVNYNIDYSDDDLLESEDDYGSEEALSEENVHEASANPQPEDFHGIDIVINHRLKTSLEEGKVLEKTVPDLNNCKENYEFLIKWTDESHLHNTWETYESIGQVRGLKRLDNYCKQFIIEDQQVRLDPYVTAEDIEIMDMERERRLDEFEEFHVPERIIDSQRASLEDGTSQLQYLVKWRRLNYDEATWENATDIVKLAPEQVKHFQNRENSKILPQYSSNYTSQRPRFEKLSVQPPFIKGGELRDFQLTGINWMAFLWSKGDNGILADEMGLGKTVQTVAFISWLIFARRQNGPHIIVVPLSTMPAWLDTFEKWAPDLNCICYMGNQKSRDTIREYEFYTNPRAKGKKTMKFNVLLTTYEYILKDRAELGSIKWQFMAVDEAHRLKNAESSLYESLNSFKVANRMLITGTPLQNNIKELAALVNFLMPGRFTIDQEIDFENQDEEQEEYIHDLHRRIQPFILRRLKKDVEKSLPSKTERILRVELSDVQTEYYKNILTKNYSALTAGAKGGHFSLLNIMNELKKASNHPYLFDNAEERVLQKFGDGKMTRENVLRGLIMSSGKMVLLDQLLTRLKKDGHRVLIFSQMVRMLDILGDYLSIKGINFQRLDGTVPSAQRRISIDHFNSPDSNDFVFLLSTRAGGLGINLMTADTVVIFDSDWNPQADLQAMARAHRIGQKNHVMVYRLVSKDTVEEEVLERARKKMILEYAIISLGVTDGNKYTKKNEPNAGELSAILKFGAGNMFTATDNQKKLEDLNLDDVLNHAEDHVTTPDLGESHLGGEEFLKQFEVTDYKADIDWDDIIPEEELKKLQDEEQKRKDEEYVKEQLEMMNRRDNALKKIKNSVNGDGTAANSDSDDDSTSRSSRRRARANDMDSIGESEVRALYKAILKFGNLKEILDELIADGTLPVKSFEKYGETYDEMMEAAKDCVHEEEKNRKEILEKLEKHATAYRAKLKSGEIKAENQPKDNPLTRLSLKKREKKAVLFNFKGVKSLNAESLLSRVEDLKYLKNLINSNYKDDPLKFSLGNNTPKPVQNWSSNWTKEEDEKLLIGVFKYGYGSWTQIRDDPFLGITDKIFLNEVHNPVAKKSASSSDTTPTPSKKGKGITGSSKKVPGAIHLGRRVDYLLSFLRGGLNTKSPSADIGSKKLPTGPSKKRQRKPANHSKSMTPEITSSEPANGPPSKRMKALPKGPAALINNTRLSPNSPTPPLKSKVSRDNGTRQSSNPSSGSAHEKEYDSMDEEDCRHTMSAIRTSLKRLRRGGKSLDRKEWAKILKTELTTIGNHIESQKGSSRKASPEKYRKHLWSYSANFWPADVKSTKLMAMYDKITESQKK

Protein translocase subunit SecA (Escherichia coli (strain K12)), sequence (P10408 whole entry): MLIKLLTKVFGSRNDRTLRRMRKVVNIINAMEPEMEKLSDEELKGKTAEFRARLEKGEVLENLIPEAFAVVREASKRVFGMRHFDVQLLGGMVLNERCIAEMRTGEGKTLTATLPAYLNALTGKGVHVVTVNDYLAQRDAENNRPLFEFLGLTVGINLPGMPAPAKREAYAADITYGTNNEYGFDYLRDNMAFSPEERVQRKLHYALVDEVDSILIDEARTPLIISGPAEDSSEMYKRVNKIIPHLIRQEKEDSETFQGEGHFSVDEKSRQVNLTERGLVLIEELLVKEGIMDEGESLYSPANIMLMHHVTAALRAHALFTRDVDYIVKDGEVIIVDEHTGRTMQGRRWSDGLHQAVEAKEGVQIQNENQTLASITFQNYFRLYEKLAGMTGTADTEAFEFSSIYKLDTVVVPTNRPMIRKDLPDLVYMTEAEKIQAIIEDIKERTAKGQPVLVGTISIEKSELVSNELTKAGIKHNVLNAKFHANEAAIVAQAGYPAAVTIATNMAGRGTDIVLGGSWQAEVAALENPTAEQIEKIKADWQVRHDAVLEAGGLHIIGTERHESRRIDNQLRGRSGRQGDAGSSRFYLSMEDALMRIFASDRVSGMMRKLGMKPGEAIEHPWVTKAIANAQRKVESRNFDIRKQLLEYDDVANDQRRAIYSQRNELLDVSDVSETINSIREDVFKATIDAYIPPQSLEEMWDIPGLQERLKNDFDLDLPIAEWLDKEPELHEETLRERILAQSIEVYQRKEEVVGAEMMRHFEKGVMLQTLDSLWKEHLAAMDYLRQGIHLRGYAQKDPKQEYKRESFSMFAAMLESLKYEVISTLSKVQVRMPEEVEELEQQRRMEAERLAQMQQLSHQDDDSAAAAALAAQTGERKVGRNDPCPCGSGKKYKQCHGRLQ
Sialic acid-binding Ig-like lectin 9 (Homo sapiens), sequence (Q9Y336 whole entry): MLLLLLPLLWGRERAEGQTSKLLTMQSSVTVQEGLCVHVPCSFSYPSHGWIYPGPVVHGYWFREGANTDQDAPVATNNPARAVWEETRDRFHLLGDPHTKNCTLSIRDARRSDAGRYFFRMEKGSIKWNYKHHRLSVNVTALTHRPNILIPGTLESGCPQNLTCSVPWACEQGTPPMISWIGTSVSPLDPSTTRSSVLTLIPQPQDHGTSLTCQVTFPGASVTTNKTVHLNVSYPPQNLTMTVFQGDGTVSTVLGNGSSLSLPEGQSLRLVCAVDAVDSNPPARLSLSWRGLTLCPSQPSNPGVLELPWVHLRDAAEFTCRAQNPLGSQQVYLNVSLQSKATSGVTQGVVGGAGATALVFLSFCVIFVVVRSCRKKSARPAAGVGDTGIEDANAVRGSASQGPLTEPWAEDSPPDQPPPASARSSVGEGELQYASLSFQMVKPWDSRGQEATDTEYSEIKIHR

Structure (SMILES) | PXC50 ([1]; MAX_EFFECT 3.800475059) | PXC50 ([1]; MAX_EFFECT 6.161971831) | Percent Effect [2] | Percent Effect [3] | Percent Effect [4] | Percent Effect [5] | Percent Effect (Trypanosoma cruzi) | Percent Effect ([6]; 33.3 µM) | Percent Effect [7] | Percent Effect (Homo sapiens) | Percent Effect [8] | Percent Effect [9] | Percent Effect [10] | PXC50 ([1]; MAX_EFFECT 10.70496084) | PXC50 ([1]; MAX_EFFECT 13.5770235) | Percent Effect ([6]; 30 µM)
FC1(F)CCN(Cc2ccccn2)CC12CCN(c1cccnc1)C2 (centres undefined) | < 4 | < 4 | -7.19% | 2.7% | 114% | -3.38% | -1.86% | 2.87% | 0.369% | 49.7% | -3.24% | -2.56% | -1.38% | – | – | –
Cc1nc(NCc2nnc(C)n2C)c2c(CC(C)C)csc2n1 | – | – | – | – | 1.71% | – | – | – | – | – | – | – | – | < 4 | < 4 | –
O=C(NC1CCC1)[C@@H]1CCO[C@@H]2CCN(CCc3ccccc3)C[C@H]21 | – | – | -2.5% | 16.2% | -6.69% | -3.15% | 4.3% | 14.6% | 22.7% | 12% | 8.91% | 18.3% | -3.4% | – | – | 8.11%
O=C(Cn1nc2c(cc1=O)CCCC2)N[C@@H](C(=O)O)c1ccccc1 | – | – | -1.59% | 9.33% | 0.931% | 7.75% | 3.34% | 0.176% | 12.2% | 14.1% | 10.6% | 20.5% | -5.57% | – | – | 8.11%
Cc1cc(C)n(C2CN(Cc3noc(-c4ccccc4)n3)C2)n1 | – | – | -4.45% | -7.79% | 3.83% | 3.24% | -6.39% | -5.52% | 14.3% | 5.29% | 3.23% | 1.24% | -0.0991% | – | – | 5.95%
CCC(C(=O)NCc1ccncc1)N(c1ccc(OC)cc1)S(C)(=O)=O (centres undefined) | – | – | -4.48% | 2.67% | -7.64% | 14% | 4.97% | 3.65% | 2.27% | 6.36% | 4.92% | 8.64% | -13.6% | – | – | 2.7%
